ARNT-TACC3 inh: disruptors of ARNT/TACC3 protein interaction, primary screen, biochemical, AlphaScreen, single concentration; Transforming acidic coiled-coil-containing protein 3 (Homo sapiens), Q9Y6A5; AlphaScreen His-ARNT PAS-B/GST-TACC3 binding, luminescence; TACC3 fragment carries E629A point mutation; inhibition, % at 9.99 µM; 390,000 compounds, 0.66% hits;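 active means mean inhibition of replicates at least 50% and at least half of replicates each reaching 50%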;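 further: 0% = complete ARNT plus TACC3 wells and 100% = ARNT alone without TACC3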
CFTR F508del cor: F508del CFTR correction, initial screen, CFBE line, single point; CFBE cells, YFP halide quenching; stimulated with forskolin plus potentiator P3; % fluorescence drop versus neutral controls; activity (quench increase), % at 7.58 µM; 350,000 compounds, 0.36% hits; AID 720511, 2013;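 active means mean added fluorescence quench of at least 8% versus neutral control, with both replicates also reaching 8%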;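 further: cells transiently co-express mutant CFTR-F508del with the halide-sensitive YFP; corrector assay measuring rescue of mutant channel to the surface after 24 h compound exposure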
C2C12 statin: suppressors of statin myotoxicity in C2C12 myotubes, primary screen, cell-based, single point, plate reader; C2C12 myotubes + simvastatin, ATP luminescence, 48 h; scaled: DMSO 0, geranylgeraniol control 100; rescue of ATP level, % at 7.49 µM; 330,000 compounds, 0.78% hits; AID 602340, 2012;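 active means mean ATP rescue above about 67%, or every replicate alone reaching that limit, limit read from the data, passing the limit was not always enough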;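 further: myotubes were challenged with 10 µM simvastatin during compound exposure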
PglD inh: C. jejuni PglD acetyltransferase inhibitors, primary screen, biochemical, DTNB colorimetric, single point. 360,000 compounds, 0.098% hits. UDP-N-acetylbacillosamine N-acetyltransferase PglD (Campylobacter jejuni). AID 602405, 2012. purified PglD enzyme, DTNB colorimetric CoA detection. inhibition, % at 12.5 µM; in the data active means inhibition above about 16%, passing the limit was not always enough
The depositor's hits bear a star; ! = repeats disagree. A selection: hits, their analogues and other compounds. The true share with any hit is near 1.4%.

Screening Cc1ccc(S(=O)(=O)Nc2ccc3c(c2)CC(=O)N([C@@H](C)CO)C[C@H](C)[C@@H](CN(C)Cc2ccc(-c4ccccc4)cc2)O3)cc1 returned ARNT-TACC3 inh 25, CFTR F508del cor 1, C2C12 statin 129* and PglD inh -1.
`CC(C)N=c1scc(-c2ccco2)n1/N=C/c1ccc(O)c(O)c1` gave ARNT-TACC3 inh 27, C2C12 statin -42 and PglD inh -5.
Cc1ncc(CO)c(/C=N/NC(=S)Nc2ccc(F)cc2)c1O was read as ARNT-TACC3 inh 54* and C2C12 statin -10.
For CN(C)S(=O)(=O)N1CCN(C(=O)N2CCCCC2)CC1 the results were ARNT-TACC3 inh 1, C2C12 statin -7 and PglD inh -2.
For CCN(c1cccc(C)c1)S(=O)(=O)c1ccc(-c2cc(C)no2)s1 the results were ARNT-TACC3 inh -14, CFTR F508del cor 9.2*, C2C12 statin -98 and PglD inh -3.
For COc1cc2c(C#N)c(N3CCCC3)nc(N)c2c(N)n1 the results were ARNT-TACC3 inh 34*!, CFTR F508del cor 0, C2C12 statin -5 and PglD inh 6.
For O=C(C[C@H]1CC[C@@H]2[C@H](COC[C@@H](O)CN2S(=O)(=O)c2ccccc2F)O1)NCc1ccccc1Cl the results were ARNT-TACC3 inh -1, CFTR F508del cor 0, C2C12 statin 2 and PglD inh 2.
CN1CCN(C(=O)C2=C[C@H](c3ccc(Br)cc3)C[C@H](OCc3ccc(CO)cc3)O2)CC1 was read as CFTR F508del cor 0.
Screening COc1cccc(C(=O)NNC(=O)C2CC(C)=C(C)CC2C(=O)O)c1 (configuration not stated) returned ARNT-TACC3 inh -10, C2C12 statin 99* and PglD inh 3.
Screening Cc1ccc(NC(=O)COc2ccc(S(=O)(=O)N3CCOCC3)cc2)cc1 returned ARNT-TACC3 inh -12, C2C12 statin 152* and PglD inh -1.
CSc1cc(-c2ccc(Cl)cc2)c(C(=O)N2CCCC2)s1 was read as ARNT-TACC3 inh -2, C2C12 statin 126* and PglD inh -5.
COc1ccc2c3c([nH]c2c1)[C@H](CO)N(C(=O)C1CC1)CC31CN(C(=O)NC(C)C)C1 was read as CFTR F508del cor -1.
Screening COc1ccc(OC)c(-c2cnc(OC(C)(C)C)nc2OC(C)(C)C)c1 returned CFTR F508del cor 14*, C2C12 statin -2 and PglD inh -3.
For COC(=O)[C@@H]1[C@@H](CO)[C@@H]2Cn3c(ccc(C4=CCCCC4)c3=O)[C@@H]2N1C(=O)C1CCC1 the results were ARNT-TACC3 inh 7, CFTR F508del cor 1, C2C12 statin -14 and PglD inh 5.
`CCCC(=O)Nc1ccc2c(c1)C(=O)N(C)C[C@H](OC)[C@@H](C)CN(Cc1cccc(F)c1)[C@H](C)CO2` gave ARNT-TACC3 inh 7, CFTR F508del cor 0, C2C12 statin -2 and PglD inh 2.
For CSc1ccc(C(C(C(=O)c2cccs2)N2CCOCC2)N2CCOCC2)cc1 (configuration not stated) the results were ARNT-TACC3 inh 1, C2C12 statin 77* and PglD inh -1.
O=C(NC(=S)NCCN1CCOCC1)c1ccccc1Cl was read as ARNT-TACC3 inh 23, C2C12 statin 20 and PglD inh 1.
Screening O=C(CSCC(=O)N1CCOCC1)Nc1nc(-c2ccc3c(c2)OCO3)cs1 returned ARNT-TACC3 inh 37, CFTR F508del cor 3, C2C12 statin 13 and PglD inh 0.
For O=C(N[C@@H]1CC[C@H](CC(=O)N2CCCCC2)O[C@@H]1CO)c1ccccn1 the results were ARNT-TACC3 inh -5, CFTR F508del cor 2, C2C12 statin -12 and PglD inh 2.
`CCN(C(C)=O)c1cccc2ccccc12` gave ARNT-TACC3 inh -2, C2C12 statin 147* and PglD inh -2.
Screening Cc1ncc(CO)c(/C=N/Nc2ccc(C(F)(F)F)cn2)c1O returned ARNT-TACC3 inh 72*, CFTR F508del cor 12* and PglD inh 0.
For CS(=O)(=O)Nc1ccc(C(=O)N2CCN(c3ccccc3)CC2)cc1 the results were ARNT-TACC3 inh -22, CFTR F508del cor 0, C2C12 statin 115* and PglD inh -1.
`COc1ccc(S(=O)(=O)Nc2ccc3c(c2)C(=O)N([C@@H](C)CO)C[C@@H](C)[C@@H](CN(C)C(=O)Nc2c(C)noc2C)OCCCC[C@H](C)O3)cc1` gave ARNT-TACC3 inh -5, CFTR F508del cor 1, C2C12 statin 39 and PglD inh 3.
`COc1cc(NC(=O)c2cc([N+](=O)[O-])ccc2NC(=O)CNCc2ccccn2)cc(OC)c1` gave ARNT-TACC3 inh 38*, CFTR F508del cor -2, C2C12 statin 5 and PglD inh 0.
Screening COc1cc(C)c(-c2cc(C(=O)O)c(C)o2)cc1C(C)C returned C2C12 statin 95* and PglD inh -10.
Screening CCN1C(=O)/C(=C2/C=Cc3ccccc3N2C)OC1=S returned ARNT-TACC3 inh -48, C2C12 statin 118* and PglD inh 3.
`O=C(c1ccccn1)N1C[C@H]2[C@@H](c3ccccc31)[C@@H](CO)N2C(=O)CC1CC1` gave ARNT-TACC3 inh 45*, CFTR F508del cor 3, C2C12 statin 7 and PglD inh -3.
Screening O=C(NC1CCCCC1)c1ccc([N+](=O)[O-])o1 returned ARNT-TACC3 inh -3, C2C12 statin 69* and PglD inh 0.
O=C(Cc1ccccc1)N1CC(=O)N2[C@H](C1)[C@@H](c1ccc(C#Cc3ccccc3)cc1)[C@@H]2CO was read as CFTR F508del cor 8.0*.
CCc1cccc(CC)c1NC(=O)CN(CC(=O)O)CC(=O)O was read as ARNT-TACC3 inh 18, CFTR F508del cor 2, C2C12 statin 3 and PglD inh 2.
O=CN1CCC(=O)N(Cc2ccccc2)c2ccccc21 was read as ARNT-TACC3 inh -2, C2C12 statin 109* and PglD inh 0.
O=C(C[C@H]1C=C[C@@H](NC(=O)c2cccc(F)c2)[C@H](CO)O1)Nc1nccs1 was read as ARNT-TACC3 inh 0, CFTR F508del cor 2, C2C12 statin 27 and PglD inh -4.
Cc1ccc(S(=O)(=O)N2CC[C@@H]3[C@H](CO)Nc4ccc(-c5ccccc5F)cc4[C@@H]32)cc1 was read as ARNT-TACC3 inh 2, CFTR F508del cor -2, C2C12 statin 1 and PglD inh 3.
`Cn1c(N)c(C(=O)COC(=O)C2(c3cccc(F)c3)CCCC2)c(=O)n(C)c1=O` gave C2C12 statin 108* and PglD inh -4.
Screening O=C(c1ccc(F)cc1)N1CCC(N2CCOCC2)CC1 returned ARNT-TACC3 inh -7 and PglD inh -2.
For CC(C)Nc1nc(NC(C)C)nc(N(C)N)n1 the results were ARNT-TACC3 inh 59*.

Assay outcomes: PubChem, Broad Institute
